# What was measured:
# Assay in all cases: PBM binding z-score (relative to random genomic background probes); higher = stronger binding; sequences stand for … in GC…GCGATTGACAGCGTAGAATGAAGG
# [1] = test system: FXR:RXRa (NR concentration 270 nM, RXRa partner concentration 90 nM)
# Method in brief: (§1)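 Ligand-free nuclear receptor dimers were bound for 1 h to custom Agilent 4×180K protein-binding microarrays. Detection used antibodies against each partner (one per run). Binding z-scores rest on regression-normalized fluorescence, with random background probes as the reference.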
# [2] = test system: LXRa:RXRa (NR concentration 270 nM, RXRa partner concentration 90 nM)
# Method in brief: as §1
# [3] = test system: LXRa homodimer (NR concentration 270 nM)
# Method in brief: as §1
# [4] = test system: LXRb:RXRa (NR concentration 270 nM, RXRa partner concentration 90 nM)
# Method in brief: as §1
# [5] = test system: LXRb homodimer (NR concentration 270 nM)
# Method in brief: as §1
# [6] = test system: PPARa:RXRa (NR concentration 270 nM, RXRa partner concentration 90 nM)
# Method in brief: as §1
# [7] = test system: PPARg:RXRa (NR concentration 180 nM, RXRa partner concentration 90 nM)
# Method in brief: as §1
# [8] = test system: PPARg:RXRa 270nM:90nM, anti-RXR (NR concentration 270 nM, RXRa partner concentration 90 nM)
# Method in brief: as §1
# [9] = test system: PPARg:RXRa 30nM:10nM, anti-RXR (NR concentration 30 nM, RXRa partner concentration 10 nM)
# Method in brief: as §1
# [10] = test system: PPARg:RXRa 90nM:30nM, anti-RXR (NR concentration 90 nM, RXRa partner concentration 30 nM)
# Method in brief: as §1
# [11] = test system: PPARg:RXRa DBDmut IVT, anti-RXR (DBD mutation: RXRa K156A/R161A, NR concentration 270 nM, RXRa partner concentration 90 nM)
# Method in brief: as §1
# [12] = test system: PPARg:RXRa IVT, anti-PPARg (NR concentration 270 nM, RXRa partner concentration 90 nM)
# Method in brief: as §1
# [13] = test system: PPARg DBDmut:RXRa IVT, anti-PPARg (DBD mutation: PPARg1 K132A/R137A, NR concentration 270 nM, RXRa partner concentration 90 nM)
# Method in brief: as §1
# [14] = test system: PPARg DBDmut IVT, anti-PPARg (DBD mutation: PPARg1 K132A/R137A, NR concentration 270 nM)
# Method in brief: as §1
# [15] = test system: PPARg homodimer (NR concentration 180 nM)
# Method in brief: as §1
# [16] = test system: PXR:RXRa (NR concentration 270 nM, RXRa partner concentration 90 nM)
# Method in brief: as §1
# [17] = test system: PXR homodimer (NR concentration 270 nM)
# Method in brief: as §1
# [18] = test system: RARa:RXR (NR concentration 270 nM, RXRa partner concentration 90 nM)
# Method in brief: as §1
# [19] = test system: RARa homodimer (NR concentration 270 nM)
# Method in brief: as §1
# [20] = test system: RARb:RXRa (NR concentration 270 nM, RXRa partner concentration 90 nM)
# Method in brief: as §1
Sequence,PBM binding z-score [1],PBM binding z-score [2],PBM binding z-score [3],PBM binding z-score [4],PBM binding z-score [5],PBM binding z-score [6],PBM binding z-score [7],PBM binding z-score [8],PBM binding z-score [9],PBM binding z-score [10],PBM binding z-score [11],PBM binding z-score [12],PBM binding z-score [13],PBM binding z-score [14],PBM binding z-score [15],PBM binding z-score [16],PBM binding z-score [17],PBM binding z-score [18],PBM binding z-score [19],PBM binding z-score [20]
CCTAGTTGGGCAGGAGGTCACACACCGGATATGA,2.73,2.97,1.41,2.79,-0.389,3.7,3.31,4.01,1.77,3.33,0.343,2.59,-0.448,-0.00376,2.16,3.77,0.916,3.7,1.59,3.15
AGCGAAAGGTCGAAGGTGAGTATACCCACCCGAA,4.1,3.39,-0.15,2.68,-0.267,4.61,4.72,5.09,2.12,4.25,0.0438,2.06,0.39,-0.438,1.16,2.97,-0.17,4.28,0.406,3.6
CCTAGTTGGTCAGGAGGCCACACACCGGATATGA,0.457,0.364,0.335,0.191,0.0739,0.181,0.848,0.732,0.118,0.128,0.654,1.37,0.117,-0.424,0.805,-0.041,0.627,-0.174,0.55,1.23
ATCGAAAGGTCGACGAGGTGAGTATGCACCGTTT,4.61,3.13,-0.377,2.5,0.258,4.53,2.51,3.05,0.831,1.92,0.283,1.96,0.899,0.519,1.67,2.99,0.682,3.5,0.243,3.99
TCTCGGAGGACACGAAAGGTCAGTGCTCGACATC,2.42,3.37,3.24,2.99,-0.000616,2.99,0.746,2.29,2.43,2.19,1.47,1.67,-0.413,-0.365,3.45,3.79,0.68,4.07,1.12,4.13
GATACAGGGTCAGCTAGAGGGCAGAGTATGGAAA,4.97,3.61,0.31,3.04,-0.0711,4.5,4.11,3.6,0.823,2.38,1.36,2.69,1.37,0.18,4.2,4.38,0.747,5.63,1.68,4.51
ACTCGGAGGACAAACGTCAGAGCTACGCCAGTGA,-0.117,-0.418,-0.482,-0.769,-0.602,-0.386,0.904,0.765,-0.389,0.589,-0.0796,-0.507,-0.617,-0.00127,-0.209,-0.77,-0.0928,-0.299,-0.122,0.951

# — the supplement of paper PMC6555819
